Measured values from PubChem BioAssay (NCI).
Compounds without any hit were thinned out: in the full panel of roughly 83,000, 20% have a hit.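 Activity criterion: percent growth below 10, measured after cells in 96-well plates were exposed to a single compound concentration for 48 hours.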 Unmarked numbers belong to inactive results. Active and inactive are the calls of the source.

Legend:
Test in all cases: NCI-60 one-dose screen, 48 h (100 = growth as untreated, 0 = no growth, -100 = all killed)
Settings in all cases: 10 µM unless noted
DU-145 prostate = test system: DU-145 prostate
K-562 leukemia = test system: K-562 leukemia
MALME-3M melanoma = test system: MALME-3M melanoma
MDA-MB-231 breast = test system: MDA-MB-231 breast
RXF 393 renal = test system: RXF 393 renal
SF-268 CNS = test system: SF-268 CNS
SF-295 CNS = test system: SF-295 CNS
SF-539 CNS = test system: SF-539 CNS
UACC-257 melanoma = test system: UACC-257 melanoma
M14 melanoma = test system: M14 melanoma
HCT-15 colon = test system: HCT-15 colon
HT29 colon = test system: HT29 colon
SNB-75 CNS = test system: SNB-75 CNS
SNB-19 CNS = test system: SNB-19 CNS
U251 CNS = test system: U251 CNS
PC-3 prostate = test system: PC-3 prostate
SK-MEL-5 melanoma = test system: SK-MEL-5 melanoma
LOX IMVI melanoma = test system: LOX IMVI melanoma
SK-MEL-28 melanoma = test system: SK-MEL-28 melanoma
UACC-62 melanoma = test system: UACC-62 melanoma

Structure (SMILES) | growth (DU-145 prostate) | growth (K-562 leukemia) | growth (MALME-3M melanoma) | growth (MDA-MB-231 breast) | growth (RXF 393 renal) | growth (SF-268 CNS) | growth (SF-295 CNS) | growth (SF-539 CNS) | growth (UACC-257 melanoma) | growth (M14 melanoma) | growth (HCT-15 colon) [%] | growth (HT29 colon) | growth (SNB-75 CNS) | growth (SNB-19 CNS) | growth (U251 CNS) | growth (PC-3 prostate) | growth (SK-MEL-5 melanoma) | growth (LOX IMVI melanoma) | growth (SK-MEL-28 melanoma) | growth (UACC-62 melanoma) [%]
COc1cc2nccc(Oc3ccc(NC(=O)C4(C(=O)Nc5ccc(F)cc5)CC4)cc3)c2cc1O | 77.7% | 9.3% (active) | 64% | 71% | 58.5% | 65.8% | 35.2% | 24.5% | 71.5% | 49.5% | 61.8 | 95.1% | 34% | 82% | 66% | 57.1% | 66.4% | 39.8% | – | –
O=C(Nc1ccc(Oc2ccc(NC(=O)Nc3ccccc3Cl)cc2)cc1)Nc1ccccc1Cl | 24.2% | 33.6% | 66.7% | 72.3% | -15.8% (active) | 40.3% | 71.2% | 62.8% | 60.5% | 65% | 38.9 | 45.9% | 58.2% | 115% | 24.6% | 1.99% (active) | 62.5% | 48.5% | -17.7% (active) | –
Oc1c(C(c2ccc(F)cc2)N2CCCCC2)ccc2cncnc12 (centres undefined) | 23.3% | 10.4% | 3.63% (active) | 14.4% | 31.1% | 20.9% | -1.59% (active) | 13.9% | 0.316% (active) | 15.7% | 26 | 13.5% | 7.45% (active) | 11.1% | 1.52% (active) | 10.6% | -19.7% (active) | 7.17% (active) | – | –
CC(C)CC(NC(=O)OCC1c2ccccc2-c2ccccc21)C(=O)O (centres undefined) | 116% | 116% | 109% | 103% | 103% | 112% | 77.2% | 104% | 102% | 105% | 105 | 112% | 90.3% | 99.1% | 97.6% | 104% | 101% | 103% | 105% | 104
CCOc1ccc([C@@H]2[C@@H](Oc3ccccc3)C(=O)N2c2cc(OC)c(OC)c(OC)c2)cc1 | 12.5% | 6.3% (active) | 71.8% | 10.1% | 14.1% | 33.9% | 13.1% | -12.9% (active) | 73.7% | 4.74% (active) | 10.8 | 5.82% (active) | 65.6% | 35.4% | 21.7% | 25.6% | -18.7% (active) | 26.7% | 64.8% | 26
COC1=CC(c2ccc[nH]2)=N/C1=C\c1[nH]c(C)c(C(=O)CCCCCCCCC(=O)O[C@H]2CC[C@H]3C4CCc5cc(O)ccc5C4CC[C@]23C)c1C (some centres undefined) | 32.2% | 13.1% | 40.5% | 3.86% (active) | 52.5% | 38.7% | 28.8% | 32.5% | 49.2% | -35.7% (active) | 41 | 14.3% | 19.6% | 56.2% | 20.9% | 23% | -83% (active) | -44.2% (active) | 34.5% | –
COc1ccc(C2CC(c3ccc(Nc4ccnc5cc(Cl)ccc45)cc3)=NN2c2ccccc2)cc1 (centres undefined) | 105% | 67.9% | 94.4% | 103% | 109% | 108% | 107% | 88.2% | 97.4% | 99.6% | 87.2 | 52% | 104% | 109% | 81.9% | 78% | 79.9% | 100% | 97.3% | 95
CNC(=O)c1ccccc1Sc1ccc2c(/C=C/c3ccccn3)n[nH]c2c1 | 47.5% | 6.57% (active) | 37.2% | 39.7% | 2.21% (active) | 41.9% | 40% | 3.31% (active) | 31.5% | 16.9% | 33.9 | 25.2% | 26.3% | 50.2% | 40.1% | 28.1% | 11.2% | 8.31% (active) | 40.7% | –
CC[C@H](Nc1nc(N)nc(C2CC2)c1C#N)c1nc2cccc(NCc3ccc(C(=O)NO)cc3)c2c(=O)n1-c1ccccc1 | -29.3% (active) | -14% (active) | -2.35% (active) | 2.7% (active) | -15.2% (active) | 4.22% (active) | -26.9% (active) | -0.037% (active) | -2.7% (active) | -18.6% (active) | 19 | 13.4% | -2.59% (active) | 7.25% (active) | -4.25% (active) | 10.1% | -29.5% (active) | -89.2% (active) | – | –
O=C(CI)NCCNc1cccc2c(S(=O)(=O)O)cccc12 | 96.3% | 110% | 103% | 93.5% | 101% | 93.3% | 98.5% | 105% | 108% | 98.4% | 98.6 | 110% | 96.9% | 89.7% | 105% | 102% | 99.6% | 103% | 106% | 89.5
COc1c(C(=O)/C=C/c2ccc(C)o2)c(O)cc2occc12 | 87.1% | 22.5% | 76.7% | 89% | 62% | 80.1% | 82.4% | 80.6% | 86.1% | 55.5% | 35.9 | 65.2% | 59.8% | 76.5% | – | 72.2% | 86.6% | 71.2% | – | 58.6
CC(C)N1CCN(c2ccncc2S(=O)(=O)N2CCN(C)CC2)CC1 | 110% | 98% | 113% | 101% | 107% | 107% | – | 99.8% | 102% | 99.5% | 97.6 | 102% | 80.6% | 98.7% | 98.8% | 114% | 100% | 97.4% | 114% | 108
Cc1cc(C)c([O-])c(CN(C)CCN(C)Cc2cc(C)cc(C)c2[O-])c1.O=C([O-])c1cccc(C(=O)[O-])n1.[Ti+4] | 33.8% | -1.84% (active) | -45.7% (active) | 44.6% | -43.5% (active) | 23.9% | 12.8% | 7.18% (active) | 19.8% | -49.8% (active) | 36.4 | – | -12.1% (active) | 26.6% | 9.4% (active) | -0.468% (active) | 9.84% (active) | -58.1% (active) | -27.2% (active) | –
CC(C)c1[nH]ncc1-c1nc2ccc3[nH]ncc3c2c2c1CCCC2 | 33.9% | 42% | 52.6% | 35.6% | -8.2% (active) | 36.7% | 43.1% | 23% | 44% | 37.1% | 37.5 | – | -3.19% (active) | 40.4% | – | 44.2% | 45.2% | 23.6% | – | 34.1
[Ag].[Ag].[NH-]S(=O)(=O)c1ccc(N=Nc2cc(N=Nc3ccc(S([NH-])(=O)=O)cc3)c3c(NC(=O)C(Cl)Cl)cccc3c2OC(=O)C(Cl)Cl)cc1.[c-]1nccs1.[c-]1nccs1 | 70.1% | 83.8% | 67.4% | 49.5% | 71.5% | 78.6% | 81.6% | 95.7% | 82.4% | 97.4% | 79 | 76.2% | 51.3% | 80.7% | – | 48.2% | 35.6% | 78.7% | 89.1% | 91.8
CC(=O)c1ccc(Nc2nc(Cl)nc(Oc3c(Cl)cccc3Cl)n2)cc1 | 91.1% | 82.5% | 83.2% | 80% | 101% | 91.3% | 89.6% | 90.4% | 95.4% | 101% | 89.7 | – | 75% | 81.9% | 76.9% | 72.5% | 79.1% | 87.9% | – | –
